Screening data deposited in PubChem by Sanford-Burnham Center for Chemical Genomics.
CYP2C9 act – human CYP2C9 activators, primary screen, biochemical, luminescence; 96,000 tested, 1.4% active; recombinant CYP2C9, luciferin-H conversion; hits give high values; factor 1 = untreated enzyme, 0 = blocked; activation factor at 5 µM; Cytochrome P450 2C9 (Homo sapiens), P11712; AID 1024, 2008;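 active = activation factor of 2 or more for CYP2C9 at a 5 µM dose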;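 note: 0 = sulfaphenazole-blocked wells and 1 = vehicle-only wells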
CYP2C19 act – human CYP2C19 activators, primary screen, biochemical, luminescence; Cytochrome P450 2C19 (Homo sapiens), P33261; recombinant CYP2C19, luciferin-H EGE luminescence; hits give high values; 0 = fully inhibited enzyme, 1 = untreated enzyme; activation factor at 5 µM; 96,000 tested, under 10 active; AID 1025, 2008;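 active = activation factor of at least 2 at 5 µM in the primary screen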;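 note: 0 = wells with 2.5 mM tranylcypromine and 1 = vehicle-only wells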
CYP2C19 inh – blockers of cytochrome P450 2C19 activity – biochemical, luminescence, ADME assay, primary screen; CYP2C19 Supersomes, luciferin-H EGE luminescence, 30 min; P33261; 96,000 tested, 21% active; inhibition, % at 5 µM;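 active = CYP2C19 inhibition above a set limit at 5 µM in the primary screen, cut at about 50% in these data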;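 note: plate controls were negative control wells for no effect and 2.5 mM tranylcypromine positive control for full effect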
CYP2C9 inh – blockers of cytochrome P450 2C9 activity – biochemical, luminescence, ADME assay, primary screen. CYP2C9 Supersomes, luciferin-H conversion. P11712. 96,000 tested, 20% active. inhibition, % at 5 µM. AID 777, 2007;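 active = blocking of liver enzyme CYP2C9 beyond about 50% at 5 µM, limit read from the data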
PLAP act – PLAP enzyme activators, biochemical, luminescence, HTS; activation fold at 20 µM; 96,000 tested, 1.2% active; purified PLAP enzyme, luminescent substrate read-out; hits give high values; Alkaline phosphatase, placental type (Homo sapiens), P05187; AID 696, 2007; in the data active = activation fold above about 2
Target sequence (P05187 whole entry, looked up): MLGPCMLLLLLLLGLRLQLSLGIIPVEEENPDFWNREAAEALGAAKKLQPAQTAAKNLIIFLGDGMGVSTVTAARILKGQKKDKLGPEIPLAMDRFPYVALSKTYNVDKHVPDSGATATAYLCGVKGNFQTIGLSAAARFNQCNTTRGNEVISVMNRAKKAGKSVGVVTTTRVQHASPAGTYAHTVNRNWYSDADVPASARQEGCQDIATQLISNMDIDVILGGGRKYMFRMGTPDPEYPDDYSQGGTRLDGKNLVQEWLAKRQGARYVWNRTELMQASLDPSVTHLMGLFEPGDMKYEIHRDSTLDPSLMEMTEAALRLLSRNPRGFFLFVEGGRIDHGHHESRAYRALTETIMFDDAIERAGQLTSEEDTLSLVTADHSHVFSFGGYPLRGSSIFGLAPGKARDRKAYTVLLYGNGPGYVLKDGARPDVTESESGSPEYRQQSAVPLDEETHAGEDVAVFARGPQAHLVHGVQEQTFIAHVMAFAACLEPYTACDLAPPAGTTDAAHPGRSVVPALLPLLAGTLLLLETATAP
* hit, by the source's call. In the library only some 31% were active in any assay of this set; here they are far more common.

SMILES	CYP2C9 act	CYP2C19 act	CYP2C19 inh	CYP2C9 inh	PLAP act
CCn1cc(SCC(=O)N2CCc3ccccc32)c2ccccc21	0.4	0.4	61*	60*	1.2
COc1cc(C(=O)Nc2cccc3cccnc23)cc(OC)c1OC	0.5	0.6	36	46	1.3
Cc1ccccc1-n1c(=O)c2ccccc2n2nnnc12	1.1	0.4	58*	-8	0.9
CCn1c(O)c(C=NCc2cccs2)c(=O)n(CC)c1=S	0.2	0.7	34	83*	0.8
NC(=O)C1(N2CCCCC2)CCN(CC(=O)Nc2ccccc2Sc2ccccc2)CC1	0.5	0.2	79*	50	1.2
COc1ccc(OCC(=O)Nc2cccc(C(C)=O)c2)cc1	0.5	0.3	67*	51*	0.7
COc1ccccc1NC(=O)Cn1c(=O)oc2ccccc21	1.1	0.7	30	-10	1
CCC(C)n1cnc2c(c1=O)c1nc3ccccc3nc1n2Cc1ccc2c(c1)OCO2 (centres undefined)	0	0.2	81*	99*	1.4
CN1CCn2c1nc(N1CCOCC1)nc2=O	0.9	1	-4	8	1
O=C(O)c1cc(NCc2c(F)cccc2Cl)ccc1N1CCOCC1	0.7	1	-5	25	1.3
COC(=O)Cn1c(CN2CCC(Cc3ccccc3)CC2)nc2c1c(=O)n(C)c(=O)n2C	0.9	0.5	46	14	1.3
O=C(Cc1ccc(-n2c(=S)[nH]c3ccccc3c2=O)cc1)N1CCN(c2ccccc2)CC1	1	0.4	55*	4	1.5
CCOc1ccc(Cl)cc1S(=O)(=O)N1CCN(c2ccc(C)c(C)c2)CC1	0.4	0	100*	60*	1.1
COc1ccc(N2C(=NC(C)=O)SC3CS(=O)(=O)CC32)cc1OC (centres undefined)	0.9	1	0	8	1
Cc1ccc(S(=O)(=O)Nc2ccc(NC(=O)CN3CCCCC3)cc2)cc1	0.3	1	3	72*	1.1
CSc1nc(Oc2ccc3ccccc3c2)c2ccccc2n1	0.6	0.6	38	36	1.1
Cc1ccc(SC(C)C(=O)N2CCCC2)cc1 (centres undefined)	0.8	0.2	76*	18	1
CCOC(=O)Nc1ccc2c(c1)N(C(=O)N1CCN(C)CC1)c1ccccc1S2	0.9	0.3	73*	7	1.2
CCOC(=O)N1CCN(C(=O)C(C)N(c2ccc(Oc3ccccc3)cc2)S(C)(=O)=O)CC1 (centres undefined)	0.8	0.8	19	16	1
COc1cnn(-c2ccccc2)c(=O)c1SCc1ccc(Cl)c(Cl)c1	0.5	0.5	54*	52*	0.8
COc1ccc(OC)c(CN2C(=O)c3ccccc3C2C(=O)NCc2cccnc2)c1 (centres undefined)	0.5	0.4	57*	51*	1.4
CCCC(=O)Nc1sc2c(c1C#N)CCCC2	0.5	0.6	44	50*	1
c1ccc(CSc2nnnn2-c2ccccc2)cc1	0.6	0.3	71*	38	1.1
COc1ccc(/C=C/C(=O)NC(=S)NNC(=O)c2cccnc2)cc1OC	0.9	1.1	-9	14	2*
CCn1c(SCC(=O)Nc2nc(-c3ccc(C)cc3)cs2)nnc1-c1ccccc1	0.2	0.6	42	85*	1.2
SMILES	CYP2C9 act	CYP2C19 act	CYP2C19 inh	CYP2C9 inh	PLAP act
COc1cccc(Oc2cncnc2-c2ccc(OC)cc2O)c1	0	0	98*	99*	1.2
Cc1cc(=O)[nH]c(SCC(=O)c2ccccc2)c1C#N	0.1	0.5	46	85*	0.9
CC(C)CC(NS(=O)(=O)c1ccccc1)C(=O)O (centres undefined)	0.8	0.9	14	18	1
COc1ccc(C(C)(C)C)cc1NC(=O)COC(=O)c1cnc(C)cn1	0.7	0.9	12	27	1.1
COC(=O)C1=C(C)NC2=C(C(=O)C(C(=O)OC)C(c3ccc(OC)cc3)C2)C1c1ccccn1 (centres undefined)	1	0.9	5	5	1.1
Cc1ccc(C(=O)Nc2cccc(C(=O)O)c2)cc1S(=O)(=O)N1CCCCC1	0.4	0.5	47	57*	1.5
CCOC(=O)c1oc2cc(O)ccc2c(=O)c1-c1csc(C)n1	1	1.1	-9	4	0.9
CCOC(=O)C(NC(=O)CC)(Nc1ccc(S(=O)(=O)Nc2onc(C)c2C)cc1)C(F)(F)F (centres undefined)	0.5	1.2	-16	45	1.2
c1ccc(Cn2nnc3c(N4CCN(Cc5ccc6c(c5)OCO6)CC4)ncnc32)cc1	0.1	0.2	84*	85*	1.5
CC12CN3CC(C)(CN(C1)C3c1cc(Br)ccc1O)C2=O (centres undefined)	1	0.5	52*	4	1
Cc1ccc(NC(=O)C2CCCN2S(=O)(=O)c2ccc3c(c2)CCC(=O)N3)cc1Cl (centres undefined)	0.1	0.4	60*	89*	1.2
COc1ccc(CCN(CC(=O)NC2CCCC2)C(=O)CCC(=O)Nc2cc(C)on2)cc1OC	0.7	0.9	6	30	1.4
CCOC(=O)N1CCC(N(C(=O)Nc2ccccc2)C(C)CC)CC1 (centres undefined)	0.8	0.7	32	15	0.9
CC(C)c1ccc(C2C3=C(CC(C)(C)CC3=O)NC3=C2C(=O)c2ccccc23)cc1 (centres undefined)	0.7	0.9	12	25	1
CC(=O)Nc1c(O)nc(SCC(=O)Nc2c(C)cccc2C)[nH]c1=O	1	1.1	-8	0	0.8
CC(=O)NC(Cc1ccccc1)C(=O)N1CCN(C(=O)c2cccs2)CC1 (centres undefined)	1.1	1	-4	-8	1.2
COc1ccc(CCn2c(N3CCN(Cc4ccccc4)CC3)nc3c2c(=O)[nH]c(=O)n3C)cc1	0.6	0.4	62*	43	1.5
CCC(=O)N1CCc2cc(S(=O)(=O)Nc3ccc4c(c3)OCCO4)ccc21	0.4	0.7	33	58*	1.1
Cc1ccc2c(c1)c1c(n2CC(O)CN2C(=O)CNC2=O)C(=O)CCC1 (centres undefined)	0.9	0.8	24	7	1.2
Cc1ccc2c(c1)N(CC(=O)N1CCc3ccccc3C1)C(=O)CO2	0.8	0.2	84*	25	0.9
COC(=O)c1ccccc1S(=O)(=O)N1Cc2cc([N+](=O)[O-])ccc2Oc2ccccc21	0.4	0	100*	62*	1.1
O=[N+]([O-])c1ccc(O)c(NC(=S)Nc2ccccc2)c1	0.1	0.4	56*	91*	0.8
CCCNC(=O)c1cc2c3ccccc3n(C)c2s1	0.6	0.7	27	39	0.8
Cc1ccnc(SCc2nc3ccccc3s2)n1	0.7	0.1	92*	26	1.4
